# Reference: PubChem BioAssay (Tox21)
# Records with an inconclusive call do not appear. Where a call stands in place of a potency, no number is given. Where a structure was tested more than once in an assay, its records may differ in their call. Calls of active or inactive are those of the source. Unless noted, calls come from the whole dose curve; as a rule, active = well fitted curve in the direction sought with a large enough effect in the repeat runs; inconclusive = weak or mixed curves; inactive = no such curve, though single readings can be large; an effect the other way counts as inactive or inconclusive.
# Experiments:
# [1] = qHTS assay to identify aromatase inhibitors - cell viability counter screen (AID 743084);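 note: cells stimulated with testosterone during compound exposure; nearly all actives have a fitted effect of over 55% in size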
# [2] = target: Aryl hydrocarbon receptor (Homo sapiens) (UniProt P35869); assay: qHTS assay to identify small molecule that activate the aryl hydrocarbon receptor (AhR) signaling pathway (AID 743085); note: nearly all actives have a fitted effect of over 15% in size; note: potency is the fitted concentration of half-maximal effect;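 for activation: HG2L7.5c1 human HepG2 liver cells with stably integrated DRE-driven firefly reporter; series mostly up to about 70 µM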
# Outline: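 Stably transfected human liver carcinoma cells (HG2L7.5c1; 20 DRE-firefly luciferase) were incubated 5 h, dosed, and kept 24 h at 37C. Agonism was scored from increased luciferase luminescence.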
# [3] = qHTS assay to identify small molecule that activate the aryl hydrocarbon receptor (AhR) signaling pathway - cell viability counter screen (AID 743086);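 note: HepG2 liver cells carrying the AhR DRE luciferase reporter; series mostly up to about 70 µM; nearly all actives have a fitted effect of over 45% in size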
# Outline: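 Cytotoxicity counter screen: CellTiter-Fluor signal (30 min, 37 C) in 4000 HepG2 cells/well carrying the DRE-luciferase reporter, following 24 h compound exposure at 37 C.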
# [4] = target: Peroxisome proliferator-activated receptor gamma (Homo sapiens) (UniProt P37231); assay: qHTS assay to identify small molecule agonists of the peroxisome proliferator-activated receptor gamma (PPARg) signaling pathway (AID 743094; active = well fitted activation curve with a large enough effect in the signal ratio in the repeat runs, not every such curve was filed as active; the % refers to the signal ratio)
# Outline: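 Cell-based bla reporter, HEK293H background, PPARg-driven UAS. Pre-incubation 5 h, 37C, 5% CO2. Compound 17 h, 37C. Substrate 1 h RT; fluorescence.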
# [5] = qHTS assay to identify small molecule antagonists of the peroxisome proliferator-activated receptor gamma (PPARg) signaling pathway - cell viability counter screen (AID 743194); settings: Potency: co-treated with 50 nM rosiglitazone unless noted; note: nearly all actives have a fitted effect of over 55% in size
# Outline: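 Viability was measured as CellTiter-Glo luminescence in GeneBLAzer PPARg UAS-bla HEK293H cells. These cells had been exposed 17 h at 37 C to compounds together with rosiglitazone at 50 nM final, with the beta-lactamase readout taken in the same wells.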
# [6] = qHTS assay for small molecule agonists of the antioxidant response element (ARE) signaling pathway (AID 743202; active = well fitted activation curve with a large enough effect in the signal ratio in the repeat runs, not every such curve was filed as active; the % refers to the signal ratio)
# Outline: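 Beta-lactamase reporter activity, read as fluorescence intensity, reflects ARE/Nrf2 pathway induction in HepG2 cells after 16 h compound exposure at 37 C; substrate loading was 2 h at room temperature.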
# [7] = qHTS assay for small molecule agonists of the antioxidant response element (ARE) signaling pathway - cell viability counter screen (AID 743203; calls by dose curve; note: nearly all actives have a fitted effect of over 55% in size)
# Outline: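 Measured in the same wells as the beta-lactamase ARE reporter, this read-out is CellTiter-Glo luminescence from HepG2 ARE-bla cells given compounds for 16 hrs.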
# [8] = qHTS assay for small molecule activators of the heat shock response signaling pathway - cell viability counter screen (AID 743209); note: nearly all actives have a fitted effect of over 50% in size
# Outline: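 Same-well multiplex: after 2.5 h room-temperature incubation with LiveBLAzer B/G substrate and fluorescence reading, CellTiter-Glo reagent was added to HSE-bla HeLa cells that had received compound for 5 h at 37 C; luminescence read after 30 min.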
# [9] = qHTS assay to identify small molecule agonists of the peroxisome proliferator-activated receptor delta (PPARd) signaling pathway - cell viability counter screen (AID 743211); note: nearly all actives have a fitted effect of over 55% in size
# Outline: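 In the same wells used for beta-lactamase reporter measurement, cytotoxicity is scored by CellTiter-Glo. HEK293H PPARd-bla cells receive compound for 17 h at 37C following a 5 h settling period.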
# [10] = target: Peroxisome proliferator-activated receptor delta (Homo sapiens) (UniProt Q03181); assay: qHTS assay to identify small molecule agonists of the peroxisome proliferator-activated receptor delta (PPARd) signaling pathway (AID 743212; calls by dose curve;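 note: HEK293H cells with PPARd UAS beta-lactamase reporter GeneBLAzer system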)
# Outline: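 Steps: seed PPARd-bla HEK293H cells; incubate 5 h, 37 C, 5% CO2; add compounds in DMSO; incubate, 37 C; add LiveBLAzer B/G FRET substrate; hold 2 h at room temperature; measure fluorescence.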
# [11] = qHTS assay to identify small molecule antagonists of the peroxisome proliferator-activated receptor delta (PPARd) signaling pathway - cell viability counter screen (AID 743213); note: nearly all actives have a fitted effect of over 50% in size
# Outline: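 PPARd-bla HEK293H cells were treated with compounds plus agonist L165041 (300 nM final) for 17 h at 37 C. Viability was then read in the same wells by CellTiter-Glo luminescence after 30 min at room temperature.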
# [12] = target: Peroxisome proliferator-activated receptor delta (Homo sapiens) (UniProt Q03181); assay: qHTS assay to identify small molecule antagonists of the peroxisome proliferator-activated receptor delta (PPARd) signaling pathway (AID 743215; active = well fitted inhibition curve with a large enough effect in the signal ratio in the repeat runs, not every such curve was filed as active; the % refers to the signal ratio;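 note: cells stimulated with agonist L165041 at 300 nM final during compound exposure; series mostly up to about 62 µM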)
# Outline: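 Fluorescence from cleaved LiveBLAzer B/G FRET substrate (2 h, room temperature) reports PPARd-driven beta-lactamase in HEK293H UAS-bla cells. Cells had been treated 17 h at 37 C with compound plus 300 nM final L165041.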
# [13] = qHTS assay to identify small molecule agonists of the farnesoid-X-receptor (FXR) signaling pathway - cell viability counter screen (AID 743218); note: nearly all actives have a fitted effect of over 45% in size
# Outline: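 Readout: CellTiter-Glo luminescence, 30 min RT, multiplexed after the FXR-bla FRET reading. HEK 293T FXR-UAS-bla cells received compound 5 h post-plating and were incubated 16 h at 37 C.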
# [14] = qHTS assay to identify small molecule antagonists of the farnesoid-X-receptor (FXR) signaling pathway - cell viability counter screen (AID 743221; active = well fitted cell-killing curve with a large enough effect in the repeat runs, not every such curve was filed as active; note: nearly all actives have a fitted effect of over 50% in size)
# Outline: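 Here viability was scored by luminescence after CellTiter-Glo addition to wells already read for beta-lactamase. Prior treatment: compound plus CDCA (50 uM final), 16 h, 37 C, HEK 293T FXR-bla cells.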
# [15] = target: Peroxisome proliferator-activated receptor gamma (Homo sapiens) (UniProt P37231); assay: qHTS assay to identify small molecule antagonists of the peroxisome proliferator-activated receptor gamma (PPARg) signaling pathway (AID 743191; calls by dose curve; note: series mostly up to about 63 µM; nearly all actives have a fitted effect of over 30% in size)
# Outline: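 Beta-lactamase reporter under UAS control in HEK293H PPARg-bla cells; compound treatment 17 h at 37C. Read-out: fluorescence intensity after 1 h room-temperature incubation with LiveBLAzer B/G FRET substrate.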
# [16] = qHTS assay for small molecule activators of the heat shock response signaling pathway (AID 743210; active = well fitted activation curve with a large enough effect in the signal ratio in the repeat runs, with a control signal flat, not every such curve was filed as active; the % refers to the signal ratio;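 note: HeLa cells with beta-lactamase reporter driven by heat shock elements; series mostly up to about 63 µM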)
# Outline: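 Fluorescence from a cleaved B/G FRET substrate (2.5 h, room temp) reports HSE-driven beta-lactamase in HeLa cells treated 5 h at 37 C with DMSO-dissolved compounds.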
# [17] = target: Vitamin D3 receptor (Homo sapiens) (UniProt P11473); assay: qHTS assay to identify small molecule agonists of the vitamin D receptor (VDR) signaling pathway (AID 743222; calls by dose curve)
# Outline: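 Following 4 h attachment at 37C, VDR-bla cells (2,000 per well) received DMSO-dissolved compounds or controls. After 16 h incubation, LiveBLAzer B/G FRET substrate was added and fluorescence read 2 h later at room temperature.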
# [18] = target: Vitamin D3 receptor (Homo sapiens) (UniProt P11473); assay: qHTS assay to identify small molecule antagonists of the vitamin D receptor (VDR) signaling pathway (AID 743223; active = well fitted inhibition curve with a large enough effect in the signal ratio in the repeat runs, not every such curve was filed as active; the % refers to the signal ratio)
# Outline: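 Inhibition of agonist-driven VDR signalling is scored in VDR-bla cells: 3 nM final 1alpha,25-dihydroxyvitamin D3 plus compound, 16 h at 37C, then beta-lactamase detection by FRET substrate fluorescence after 2 h.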
# [19] = target: Bile acid receptor (Homo sapiens) (UniProt Q96RI1); assay: qHTS assay to identify small molecule antagonists of the farnesoid-X-receptor (FXR) signaling pathway (AID 743217; active = well fitted inhibition curve with a large enough effect in the signal ratio in the repeat runs, not every such curve was filed as active; the % refers to the signal ratio)
# Outline: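 FRET fluorescence after 2 h room-temperature LiveBLAzer loading gives the readout. Prior step: FXR-bla HEK 293T cells, seeded and incubated 5 h, received test compounds plus 50 uM final CDCA for 16 h at 37 °C.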
# [20] = target: Bile acid receptor (Homo sapiens) (UniProt Q96RI1); assay: qHTS assay to identify small molecule agonists of the farnesoid-X-receptor (FXR) signaling pathway (AID 743220; active = well fitted activation curve with a large enough effect in the signal ratio in the repeat runs, not every such curve was filed as active; the % refers to the signal ratio)
# Outline: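 FXR-UAS-bla HEK 293T cells carrying a UAS-driven beta-lactamase reporter were plated for 5 h at 37C/5% CO2, then exposed to DMSO-dissolved Tox21 10K compounds for 16 h at 37C. A LiveBLAzer B/G FRET substrate was loaded for 2 h at room temperature before fluorescence reading.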
# Sequence of Bile acid receptor (Homo sapiens) (Q96RI1 whole entry, looked up): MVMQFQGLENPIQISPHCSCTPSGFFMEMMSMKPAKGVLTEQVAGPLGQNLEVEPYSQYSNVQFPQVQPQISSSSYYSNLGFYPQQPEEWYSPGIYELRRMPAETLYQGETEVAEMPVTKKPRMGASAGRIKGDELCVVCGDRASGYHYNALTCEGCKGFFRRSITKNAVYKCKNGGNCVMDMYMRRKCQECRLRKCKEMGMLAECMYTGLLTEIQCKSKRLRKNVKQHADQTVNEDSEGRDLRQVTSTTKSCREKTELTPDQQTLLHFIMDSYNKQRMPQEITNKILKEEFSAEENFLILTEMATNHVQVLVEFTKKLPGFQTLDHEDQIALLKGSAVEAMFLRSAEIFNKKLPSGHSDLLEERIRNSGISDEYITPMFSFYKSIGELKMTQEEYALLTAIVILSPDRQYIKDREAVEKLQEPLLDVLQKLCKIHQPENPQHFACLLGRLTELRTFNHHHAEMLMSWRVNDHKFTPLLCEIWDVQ
# Sequence of Peroxisome proliferator-activated receptor delta (Homo sapiens) (Q03181 whole entry, looked up): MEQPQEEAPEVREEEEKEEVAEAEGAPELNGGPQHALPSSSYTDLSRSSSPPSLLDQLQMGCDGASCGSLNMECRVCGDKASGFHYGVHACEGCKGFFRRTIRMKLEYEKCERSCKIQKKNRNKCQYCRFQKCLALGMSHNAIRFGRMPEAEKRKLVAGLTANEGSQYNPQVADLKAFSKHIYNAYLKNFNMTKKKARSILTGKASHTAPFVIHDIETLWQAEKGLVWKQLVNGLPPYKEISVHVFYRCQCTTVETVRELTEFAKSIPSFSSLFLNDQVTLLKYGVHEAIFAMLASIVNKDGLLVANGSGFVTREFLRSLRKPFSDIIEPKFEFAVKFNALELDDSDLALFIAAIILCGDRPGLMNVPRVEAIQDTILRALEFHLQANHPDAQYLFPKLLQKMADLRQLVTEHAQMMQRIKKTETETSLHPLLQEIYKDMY
# Sequence of Vitamin D3 receptor (Homo sapiens) (P11473 whole entry, looked up): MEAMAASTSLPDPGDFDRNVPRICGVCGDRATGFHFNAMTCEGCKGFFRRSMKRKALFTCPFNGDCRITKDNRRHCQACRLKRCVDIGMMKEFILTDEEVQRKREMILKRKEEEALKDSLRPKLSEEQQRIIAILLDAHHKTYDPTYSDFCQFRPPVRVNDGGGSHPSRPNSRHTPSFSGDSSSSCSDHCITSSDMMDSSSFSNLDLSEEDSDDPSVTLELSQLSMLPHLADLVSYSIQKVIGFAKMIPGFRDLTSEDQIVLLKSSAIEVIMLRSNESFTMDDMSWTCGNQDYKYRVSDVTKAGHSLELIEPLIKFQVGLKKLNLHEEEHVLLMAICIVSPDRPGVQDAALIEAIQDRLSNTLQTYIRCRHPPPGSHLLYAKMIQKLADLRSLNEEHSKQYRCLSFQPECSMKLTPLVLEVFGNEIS
# Sequence of Peroxisome proliferator-activated receptor gamma (Homo sapiens) (P37231 whole entry, looked up): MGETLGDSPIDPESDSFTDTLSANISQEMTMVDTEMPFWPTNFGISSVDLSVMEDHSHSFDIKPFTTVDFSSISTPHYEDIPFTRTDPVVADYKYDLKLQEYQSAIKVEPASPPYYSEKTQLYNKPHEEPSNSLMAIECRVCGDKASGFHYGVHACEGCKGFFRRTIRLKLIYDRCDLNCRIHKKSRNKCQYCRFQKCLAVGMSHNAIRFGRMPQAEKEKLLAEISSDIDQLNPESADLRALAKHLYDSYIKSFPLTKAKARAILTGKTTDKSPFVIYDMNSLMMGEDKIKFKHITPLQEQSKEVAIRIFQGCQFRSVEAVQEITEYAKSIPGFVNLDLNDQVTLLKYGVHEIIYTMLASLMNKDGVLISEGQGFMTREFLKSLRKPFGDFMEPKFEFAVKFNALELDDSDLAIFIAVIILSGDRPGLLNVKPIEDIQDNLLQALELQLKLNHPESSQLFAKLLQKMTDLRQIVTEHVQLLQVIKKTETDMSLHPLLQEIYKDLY
# Sequence of Aryl hydrocarbon receptor (Homo sapiens) (P35869 whole entry, looked up): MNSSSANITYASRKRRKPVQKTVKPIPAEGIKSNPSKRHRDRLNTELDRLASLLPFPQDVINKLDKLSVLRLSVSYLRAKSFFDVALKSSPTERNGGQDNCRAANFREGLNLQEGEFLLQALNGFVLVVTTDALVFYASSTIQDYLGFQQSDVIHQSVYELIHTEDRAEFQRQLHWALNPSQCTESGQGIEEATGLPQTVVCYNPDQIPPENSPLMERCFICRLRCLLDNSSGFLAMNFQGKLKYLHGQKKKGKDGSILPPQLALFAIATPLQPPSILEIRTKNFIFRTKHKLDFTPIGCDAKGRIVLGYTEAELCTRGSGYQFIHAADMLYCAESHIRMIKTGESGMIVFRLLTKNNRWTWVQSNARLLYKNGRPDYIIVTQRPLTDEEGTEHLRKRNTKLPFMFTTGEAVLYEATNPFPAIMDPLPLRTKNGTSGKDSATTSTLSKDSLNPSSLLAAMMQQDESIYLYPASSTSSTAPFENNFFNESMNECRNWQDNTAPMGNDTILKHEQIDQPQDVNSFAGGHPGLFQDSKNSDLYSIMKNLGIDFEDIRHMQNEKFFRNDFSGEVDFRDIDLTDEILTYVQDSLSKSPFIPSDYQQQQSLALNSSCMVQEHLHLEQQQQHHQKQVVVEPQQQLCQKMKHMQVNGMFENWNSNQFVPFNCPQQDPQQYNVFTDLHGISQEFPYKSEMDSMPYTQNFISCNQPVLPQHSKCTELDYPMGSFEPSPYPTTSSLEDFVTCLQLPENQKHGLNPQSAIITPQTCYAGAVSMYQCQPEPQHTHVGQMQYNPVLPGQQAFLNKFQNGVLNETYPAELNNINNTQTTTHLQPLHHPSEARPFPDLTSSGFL
SMILES,Potency [1],Potency [2],Potency [3],outcome [4],Potency [5],Potency [6],Potency [7],Potency [8],Potency [9],outcome [10],Potency [11],outcome [12],Potency [13],Potency [14],Potency [15],outcome [16],outcome [17],Potency [18],Potency [19],outcome [20]
COP(=O)(OC)OC=C(Cl)Cl,inactive,inactive,inactive,inactive,inactive,inactive,inactive,inactive,inactive,inactive,inactive,inactive,inactive,inactive,–,–,–,–,–,–
COc1ccccc1N,inactive,54.4 µM (active) and inactive,inactive,inactive,inactive,inactive,inactive,inactive,inactive,–,–,–,inactive,inactive,inactive,inactive,–,–,–,–
N#CS,inactive,inactive,inactive,–,inactive,inactive,inactive,inactive,inactive,–,inactive,–,inactive,inactive,–,inactive,inactive,inactive,–,–
C[N+](C)(C)Cc1ccccc1,inactive,inactive,inactive,inactive,inactive,inactive,inactive,inactive,inactive,inactive,inactive,inactive,inactive,inactive,–,–,inactive,inactive,inactive,inactive
C[C@]12CCC(=O)C=C1CC[C@@H]1[C@@H]2CC[C@]2(C)C(=O)CC[C@@H]12,inactive,inactive,inactive,inactive,inactive,–,inactive,inactive,inactive,inactive,–,–,inactive,inactive,–,inactive,–,–,inactive,inactive
O=C(O)C(Cl)Cl,inactive,inactive,inactive,inactive,inactive,inactive,inactive,inactive,inactive,inactive,–,inactive,inactive,inactive,inactive,inactive,–,–,–,–
CC(Cl)(Cl)C(=O)O,inactive,inactive,inactive,inactive,inactive,inactive,inactive,inactive,inactive,inactive,–,inactive,inactive,inactive,inactive,inactive,inactive,inactive,–,–
